# The full list was thinned out, with hits kept by preference.
# Methyltransferases = Primary Screen for Target Class Profiling of Small Molecule Inhibitors of Methyltransferases | AID 1745853, 2022 | purified enzyme, MTase-Glo SAH luminescence; active compounds read low | calls only at 40 µM | 3.9% of 25,000 active; call rule not given here
#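 Each enzyme was reacted with SAM and its substrate, with compounds tested once at 40 uM; SAH formed was read by MTase-Glo luminescence.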
# MTase-Glo counter = inhibits MTase-Glo coupling enzymes without methyltransferase; 6% of 180 active; shares compounds with Methyltransferases; Potency, µM (top dose mostly 57.3 µM), for the others: at the top dose activity change, negative = inhibition, hits mostly inhibitors; MTase-Glo coupled enzymes, SAH conversion luminescence, no MTase; AID 1745851; active = well fitted inhibition curve with a large enough effect; also: potency is read from the fitted curve at half-maximal effect
# Starred values were filed as active, the others as inactive; i = inactive; ? = inconclusive; + = active, no number; [ ] = another dose, or the depositor's remark. % is scaled to controls: 0 for no effect and ±100 for the full control effect.
SMILES,Methyltransferases,others
CCC(C)NC(=O)c1ccc2c(=O)n(C)c3nn(Cc4c(F)cccc4Cl)c(=O)n3c2c1 (centres undefined),i,
Cc1ccc(Cn2c(=O)c3ccccc3n3c(SCC(=O)Nc4cccc(F)c4)nnc23)cc1,i,
CCN1C(=O)c2c(C(=O)NCc3cc(OC)ccc3OC)ncn2CC1(C)C(=O)NC1CCCC1 (centres undefined),i,
CC(C)CN(Cc1cccnc1)C1CN(S(=O)(=O)Cc2ccccc2F)C1,i,
COc1cc(Br)c(Nc2nc(-c3c(C)nc4ncccn34)cs2)c(Br)c1,i,
CC(C)Cn1c(=O)c2ccccc2n2c(=O)n(Cc3c(F)cccc3Cl)nc12,i,
COc1ccc(-c2cc(-c3cnn(C)c3)cn3cncc23)cn1,+,MTase-Glo counter=?
COc1cccc(CNc2nc3c(S(=O)(=O)c4ccc(Cl)cc4)nnn3c3ccccc23)c1,i,
CN1C(=O)c2cc(C(=O)NCCN3CCOCC3)nn2CC1(C)C(=O)NCc1ccc(F)cc1 (centres undefined),i,
CCC(C)NC(=O)c1ccc2c(=O)n(C)c3nnc(SCC(=O)Nc4ccccc4OC)n3c2c1 (centres undefined),i,
COc1ccc(CNc2cc3c(cn2)CN(C)CCN3)cc1OC,+,MTase-Glo counter=0%[85.7 µM]
N#Cc1ccccc1CN1CCNc2nc(CNCc3ccccc3)n(Cc3ccccc3)c2C1=O,i,
CC(=O)c1c(C)c2cnc(Nc3ccc(N4CCNCC4)cn3)nc2n(C2CCCC2)c1=O,i,
COc1ccc(OC)c(CN2CCC3(CC2)Nc2ccccc2NC3=O)c1,i,
C=C1C(=O)OC2CC(C)C(CCC(C)=O)=CCC12 (centres undefined),i,
Cc1nn(C(=O)CCC(=O)N2CCC(Cc3nncn3CC3CC3)CC2)c2ccccc12,+,MTase-Glo counter=-1%
CCCn1c(=O)c2cc(Cl)ccc2n2c(SCC(=O)NCc3ccc(C)cc3)nnc12,i,
Cc1ccc(Cn2c(=O)c3ccccc3n3c(CCC(=O)N4CCC(C)CC4)nnc23)cc1,i,
CN1C(=O)CC(C(=O)O)C12CCN(Cc1nc3ccsc3c(=O)[nH]1)CC2 (centres undefined),i,
COc1cc2nc(-c3ccc(N4CCN(C)CC4)cc3)nc(NCCN3CCOCC3)c2cc1OC,i,
c1ccc(-c2cc3c(cn2)NCCN(CC2CC2)C3)cc1,+,MTase-Glo counter=3%[114 µM]
O=C(NCCc1ccc(Cl)cc1)c1cc(-c2cccs2)c2cccn2n1,i,
CC(C)CNC(=O)c1ccc2c(=O)nc3c(-c4cccc(F)c4)n[nH]n3c2c1,i,
CNC(=O)c1c(F)cccc1Nc1nc(Nc2cc3c(cc2OC)CCN3C(=O)CN(C)C)nc2[nH]ccc12,i,
Cc1ccc(N(C)C(=O)Cn2c(=O)oc3cc(S(=O)(=O)N4CCCCC4)ccc32)cc1,i,
SMILES,Methyltransferases,others
Cc1noc2c(N3CCOCC3)cc(-c3cccs3)nc12,+,MTase-Glo counter=2%[85.7 µM]
CCc1ccc(-c2cc3n(n2)CC(C)(C(=O)NC2CCCCC2)N(CCN(C)C)C3=O)cc1 (centres undefined),i,
COc1ccc(C(=O)O[C@H]2CC(C)=CC[C@@]3(C)[C@@H](OC(C)=O)C[C@@](O)(C(C)C)[C@H]23)cc1,i,
CCOC(=O)c1cc2n(n1)CC(C)(C(=O)NC1CCCCC1)N(c1cccc(OC)c1)C2=O (centres undefined),i,
CCc1cc2c(cc3n2CC(C)(C(=O)NC2CCCCCC2)N(C2CCCC2)C3=O)s1 (centres undefined),i,
COc1cc2ncnc(Nc3cc(Br)c(O)c(Br)c3)c2cc1OC,i,
CN(C)CC1(O)CCC2(CCN(C(=O)c3cccn3C)CC2)CC1,+,MTase-Glo counter=5.4µM*
CC(C)Oc1ccc(CNC(=O)Cn2ccc3cc(S(=O)(=O)N4CCCCC4)ccc32)cc1,i,
COc1ccc2cc3n(c2c1)CC(C)(C(=O)NC1CCCCCC1)N(CCN1CCOCC1)C3=O (centres undefined),i,
CCCCNC(=O)c1ccc2c(=O)nc3c(-c4ccccc4F)n[nH]n3c2c1,i,
CCOC(=O)c1cnc2ccc(C)cc2c1Nc1cccc(C)c1,i,
O=C(NCc1cccc(Cl)c1)c1cnc2c(c1)N(C(=O)Cc1ccc(O)cc1)CCC2,+,MTase-Glo counter=18µM*
COc1ccccc1CN1CCC(CN(CC(C)C)C(=O)C2C=CCN2)CC1 (centres undefined),i,
Cc1ccc(NS(=O)(=O)c2cc3c(cc2Cl)n(C)c(=O)n3C)c(C)c1,i,
COCCOc1ncccc1-c1noc([C@@H]2CCCN2Cc2ccc(OC)cc2O)n1,i,
CC(=O)N1CC[C@H](c2nc3ccc(C#N)cc3[nH]2)C1,i,
C=CCn1c(=O)c2ccc(C(=O)NC(C)C)cc2n2c(=O)n(CC(=O)Nc3cccc(F)c3)nc12,i,

# Source: PubChem
